From PubChem
Mito fusion yeast = blocks mitochondrial division or promotes mitochondrial fusion; S. cerevisiae fusion-defective mutant growth rescue, CellTiterGlo 48 h; Potency, µM (series often up to 46.1 µM), without a hit: top-dose growth rescue (activation), usual class: activators; actives 0.23% (n = 320,000); AID 485298; note: % of control where 0% means no effect; nearly all actives have a fitted effect of over 45% in size
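Yeast fusion mutant, YPEG (non-fermentable carbon), compound, 48 h at 37C non-permissive; CellTiterGlo added, 10 min RT, luminescence read. Rescued growth = division inhibition.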
Abeta yeast res = restores growth of yeast expressing A-beta42 peptide. yeast expressing A-beta42, growth rescue, OD600, 48 h; response scale: 0% DMSO, 100% iron-clioquinol control. Potency, µM (series often up to 46.1 µM), usual class: activators. actives 0.063% (n = 410,000). AID 1347071; note: nearly all actives have a fitted effect of over 55% in size
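Yeast growth medium received pinned compounds, then yeast cells expressing toxic A-beta were added; plates incubated at 30 C for 48 hr. Growth read as absorbance at 600 nm, normalized to DMSO and equimolar FeCl3 plus clioquinol controls.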
FUS suppressor = rescues growth of FUS-expressing yeast. actives 0.24% (n = 390,000). Potency, µM (highest dose often 76.6 µM), usual class: activators. AID 1347120. S. cerevisiae FUS-expressing, growth rescue, OD600, 24 h;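 note: plate controls were DMSO vehicle for no effect and reference control for full effect; nearly all actives have a fitted effect of over 55% in size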
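Toxicity suppression screen in FUS-yeast. Cells induced with 2% galactose, starting OD 0.005, treated 24hr at 30C with compounds at multiple final concentrations; growth by OD600.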
TDP-43 yeast inh = rescues yeast growth from TDP-43 toxicity. actives 1.8% (n = 410,000). Potency, µM (doses to about 46.1 µM), for inactives: top-dose growth rescue (activation), hits mostly activators. TDP-43 expressing yeast growth rescue, BacTiter-Glo, 24 h; note: % of control where 0% means no effect; nearly all actives have a fitted effect of over 50% in size
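Yeast cells expressing TDP-43 under galactose induction are exposed to compounds for 24 hr at 30 deg C. BacTiter-Glo luminescence measures growth, so protective compounds score as activators.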
aSyn rescue = alpha-synuclein toxicity inhibition in yeast; AID 652106; Potency, µM (titrated, usually from 46.1 µM), without a hit: top-dose growth rescue (activation), hits mostly activators; actives 0.14% (n = 370,000); Yeast expressing alpha-synuclein, growth rescue, BacTiter-Glo, 24 h; note: % of control where 0% means no effect; nearly all actives have a fitted effect of over 65% in size
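Galactose-induced alpha-syn yeast (OD600=0.02, raffinose-pregrown) + pinned cpd, 24 hr, 30 deg C; growth by BacTiter-Glo luminescence. Growth restoration scores as activation.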
The depositor's hits bear a star. The list is not random: actives were taken first. Their share in the collection is about 2.2%. Calls come from the whole dose curve; as a rule, active = well fitted curve in the direction sought with a large enough effect; inconclusive = small, poorly fitted or top-dose-only effect, or another doubt; inactive = no such curve, though single readings can be large; an effect the other way counts as inactive or inconclusive. Potency is the fitted concentration of half-maximal effect.

What do the screens show for `COc1ccc(CCn2c(=S)[nH]c(=O)c3cccnc32)cc1OC`?
aSyn rescue: -8%

What do the screens show for `CCc1ccc(NC(=O)N(Cc2c[nH]c3ccccc23)C2CCCCCC2)cc1`?
Abeta yeast res: inactive; FUS suppressor: inactive; TDP-43 yeast inh: 12%; aSyn rescue: inconclusive

Results for CCN(CC)CC(=O)c1c(C)n(C)c2ccc(OC)cc12 ?
aSyn rescue: 0%

Results for Cc1csc2ncc(C(=O)NCc3ccc4c(c3)OCO4)c(=O)n12 ?
Mito fusion yeast: -20%; Abeta yeast res: inactive; FUS suppressor: inactive; TDP-43 yeast inh: 10µM*; aSyn rescue: 0%

How did COc1ccc(OC)c(Nc2nc(-c3sc(C)nc3C)cs2)c1 do in these assays?
Mito fusion yeast: 12%; Abeta yeast res: inactive; FUS suppressor: inactive; TDP-43 yeast inh: 22µM*; aSyn rescue: 8%

How did Fc1ccccc1CNc1ncnc2sccc12 do in these assays?
Mito fusion yeast: 25%; Abeta yeast res: inactive; FUS suppressor: inactive; TDP-43 yeast inh: 11µM*; aSyn rescue: -2%

What do the screens show for `O=C(c1cc2cc(F)ccc2[nH]1)N1CCCC(Nc2ccc(F)cc2)C1` (configuration not stated)?
Mito fusion yeast: -1%; Abeta yeast res: inactive; FUS suppressor: inactive; TDP-43 yeast inh: 18µM*; aSyn rescue: 3%

How did O=C1c2ccsc2SCCN1Cc1ccc(Cl)cc1 do in these assays?
Mito fusion yeast: -1%; Abeta yeast res: inactive; FUS suppressor: inactive; TDP-43 yeast inh: 22µM*; aSyn rescue: 17%

How did COc1ccc(N2CCN(C(c3nnnn3CCc3ccccc3)C(C)C)CC2)cc1 (configuration not stated) do in these assays?
Mito fusion yeast: inconclusive; Abeta yeast res: inactive; FUS suppressor: inactive; TDP-43 yeast inh: 18%; aSyn rescue: 3%

Results for COc1cccc(C(Nc2ccccc2)c2ccc3ccc(C)nc3c2O)c1 (configuration not stated) ?
Abeta yeast res: inconclusive; FUS suppressor: inactive; TDP-43 yeast inh: 22µM*; aSyn rescue: 18µM*

What do the screens show for `C#CCOCCOCCOCCNc1nc(N2CCN(C(=O)CCCCCCCCCCNC(=O)[C@H]([C@@H](C)CC)n3cc(CCCCN=C(N)N)nn3)CC2)nc(N2CCN(C(=O)CCCCCCCCCCNC(=O)[C@H](CCCCN)n3cc(C)nn3)CC2)n1`?
Mito fusion yeast: 1%; Abeta yeast res: inactive; FUS suppressor: 11µM*; TDP-43 yeast inh: -79%; aSyn rescue: -49%

How did O=C(COc1ccc(F)cc1)Nc1cccc(OCc2cc(=O)n3ccccc3n2)c1 do in these assays?
Abeta yeast res: inactive; FUS suppressor: inactive; TDP-43 yeast inh: 0%

Results for CC1(Cc2ccc(Cl)cc2)C(=O)Nc2ccc(-c3ccc(F)c(Cl)c3)cc21 (configuration not stated) ?
Abeta yeast res: inactive; FUS suppressor: inactive; TDP-43 yeast inh: 21%; aSyn rescue: 0%

How did COc1ccc2nc(N3CCC(C)CC3)c(C#N)cc2c1 do in these assays?
Mito fusion yeast: 18%; Abeta yeast res: inactive; FUS suppressor: inactive; TDP-43 yeast inh: 35µM*; aSyn rescue: -1%

Results for C=Cc1ccc(Cn2nc(-c3ccccc3)ccc2=O)cc1 ?
Mito fusion yeast: 18%; Abeta yeast res: inactive; FUS suppressor: inconclusive; TDP-43 yeast inh: 11µM*; aSyn rescue: inconclusive

How did COC(=O)CCCn1cc(CN2CC=CS2(=O)=O)nn1 do in these assays?
FUS suppressor: inactive

What do the screens show for `O=C(O)c1ccc(Nc2ccc(F)c(F)c2)c([N+](=O)[O-])c1`?
Mito fusion yeast: inconclusive; Abeta yeast res: inactive; FUS suppressor: inactive; TDP-43 yeast inh: 11µM*; aSyn rescue: 6%

What do the screens show for `CCCCc1ccc(Nc2cc(C)nc(-n3nc(C)cc3C)n2)cc1`?
Abeta yeast res: inactive; FUS suppressor: inconclusive; TDP-43 yeast inh: -69%

How did O=S(=O)(c1cc(Cl)ccc1Cl)N1CCCCC1 do in these assays?
Mito fusion yeast: 8%; Abeta yeast res: inactive; FUS suppressor: inactive; TDP-43 yeast inh: 16µM*; aSyn rescue: 10%

How did CN1CCCN(C(=O)c2cc(=O)[nH]c3ccccc23)c2nc3ccccc3nc21 do in these assays?
Mito fusion yeast: 0%; Abeta yeast res: inactive; FUS suppressor: inactive; TDP-43 yeast inh: 13%; aSyn rescue: -12%

How did CN(C)CCCNC(=O)C[C@@H]1CC[C@@H]2[C@H](COc3ccc(NC(=O)c4cccc(F)c4)cc3C(=O)N2C)O1 do in these assays?
FUS suppressor: inactive

What do the screens show for `COc1ccc(-c2csc(Nc3cc(C)ccn3)n2)cc1C`?
Mito fusion yeast: 8%; Abeta yeast res: inactive; FUS suppressor: inactive; TDP-43 yeast inh: inconclusive; aSyn rescue: -35%

Results for COc1ccc(-c2nc(-c3ccc(O)cc3O)cs2)cc1OC ?
Mito fusion yeast: inconclusive; Abeta yeast res: inactive; FUS suppressor: inactive; TDP-43 yeast inh: 18µM*; aSyn rescue: 1%

How did CC(C)CC(C(=O)OCC(=O)Nc1cccc(Cl)c1)N1C(=O)C2CC=CCC2C1=O (configuration not stated) do in these assays?
Mito fusion yeast: 1%; Abeta yeast res: inactive; TDP-43 yeast inh: 35µM*; aSyn rescue: 24%

How did O=[N+]([O-])c1ccc(Nc2ccccc2F)nc1 do in these assays?
Mito fusion yeast: -3%; Abeta yeast res: inactive; FUS suppressor: inactive; TDP-43 yeast inh: 18µM*; aSyn rescue: -1%

Results for O=[N+]([O-])c1cc([N+](=O)[O-])c(Oc2c(F)ccc(F)c2F)cc1NN1CCCCC1 ?
Mito fusion yeast: 0%; Abeta yeast res: inactive; FUS suppressor: inactive; TDP-43 yeast inh: 13%; aSyn rescue: 5%

What do the screens show for `O=C(C1CCCN1S(=O)(=O)c1ccccc1[N+](=O)[O-])N1CCN(c2ccccc2)CC1` (configuration not stated)?
FUS suppressor: inactive

How did Cc1ccc(SCCNS(=O)(=O)c2ccc(F)cc2)cc1 do in these assays?
Mito fusion yeast: inconclusive; Abeta yeast res: inactive; FUS suppressor: inactive; TDP-43 yeast inh: inconclusive; aSyn rescue: 17%

Results for CNCc1nc(-c2ccc[nH]2)c2cc(Cl)ccc2n1 ?
aSyn rescue: -3%

How did CCn1cc(C(=O)NCc2ccccc2OC)c(=O)c2cc(S(=O)(=O)N3CCCCC3)ccc21 do in these assays?
Abeta yeast res: inactive; FUS suppressor: inactive; TDP-43 yeast inh: -23%

Results for CCCCCc1ccc(NC(=O)O[C@@H]2CC[C@@]34CCCN3C(=O)CCC[C@H]4C2)cc1 ?
FUS suppressor: 22µM*

Results for CC1Cc2cc(S(=O)(=O)NCCc3ccccc3)ccc2N1C(=O)C1CCC1 (configuration not stated) ?
Abeta yeast res: inactive; FUS suppressor: inactive; TDP-43 yeast inh: -5%
